The results in this text go back to PubChem BioAssay (NCI).

This is part of a sample that, as a whole, favours compounds with a hit. Of some 79,000 tested, about 15% had one in any assay. Values without a mark were called inactive. The source made the active and inactive calls. Rule as the data show it: active = growth inhibition above about 70%; inactive = the rest.

A short description of experiment [1]: NCI Yeast Anticancer Drug Screen. Data for the rad50 strain (AID 155).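 Also: 0% = growth of vehicle-only cultures of the same strain.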 To be noted: S. cerevisiae rad50 strain growth inhibition, active compounds read high; at 50.0 µM unless noted. The method in brief: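 Compounds were tested on a yeast strain with an engineered DNA damage repair alteration; the reported value is growth inhibition normalised to vehicle treatment.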

Experiment [2] can be described thus: NCI Yeast Anticancer Drug Screen. Data for the mec2-1 strain (AID 157). The conditions noted are these: S. cerevisiae mec2-1 strain, active compounds read high; at 50.0 µM unless noted. The method in brief: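 Mutant yeast (mec2-1) grown with compound; growth inhibition relative to vehicle control reported.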
Experiment [3] can be described thus: NCI Yeast Anticancer Drug Screen. Data for the sgs1 mgt1 strain (AID 161).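 Also: 0% = growth of cultures given vehicle only.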 The conditions noted are these: S. cerevisiae sgs1 mgt1 strain, active compounds read high; at 50.0 µM unless noted. The method in brief: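 This yeast growth screen uses a strain with defined DNA-repair lesions; compound-treated growth is compared with vehicle-treated growth.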
Experiment [4] can be described thus: NCI Yeast Anticancer Drug Screen. Data for the cln2 rad14 strain (AID 165).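 Also: 0% = growth equal to vehicle treated cultures.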 To be noted: S. cerevisiae cln2 rad14 strain, active compounds read high; at 50.0 µM unless noted. The method in brief: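 Readout is yeast growth inhibition versus vehicle-treated controls, using a strain with cln2 and rad14 alterations exposed to compound.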
Experiment [5] can be described thus: NCI Yeast Anticancer Drug Screen. Data for the bub3 strain (AID 167). The conditions noted are these: S. cerevisiae bub3 mutant strain, active compounds read high; at 50.0 µM unless noted. The method in brief:
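Growth of a checkpoint-deficient yeast mutant is measured after compound exposure. Values represent inhibition relative to vehicle.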

Experiment [6] in a line: NCI Yeast Anticancer Drug Screen. Data for the mlh1 rad18 strain (AID 175). To be noted: S. cerevisiae mlh1 rad18 strain growth inhibition, active compounds read high; at 50.0 µM unless noted. The method in brief: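 Genetically defined yeast (DNA repair-deficient) exposed to compounds; growth inhibition determined relative to vehicle.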

For the compound `CN1c2ccccc2C2CCCCC21` (stereo not given), the growth inhibition was 11.6% in experiment [1]; 9.7% in experiment [2]; 2.15% in experiment [3]; -20.2% in experiment [4]; 22.8% in experiment [5]; 4.25% in experiment [6].
Turning to `CCOC(=O)CN(c1ccccc1)c1nc(=[N+](C)C)ss1`, the growth inhibition was 7.05% in experiment [1]; 0.65% in experiment [2]; 6.8% in experiment [3]; 2.55% in experiment [4]; 1.35% in experiment [5]; 22.9% in experiment [6].
`O=C1CCCc2[nH]ccc21`: the growth inhibition in experiment [1] was -14.7%; in experiment [2] it was -1.2%; in experiment [3], -9.25%; in experiment [4], 64.6%; in experiment [5] it was 14.8%; in experiment [6], -4.55%.
With `O=C1CCC2OC(=O)C3CCCC1C23` (stereo not given), the growth inhibition in experiment [1] was -6.05%; in experiment [2] it was -1.85%; in experiment [3], -19%; in experiment [4], 0.1%; in experiment [5], -2.65%; in experiment [6] it was -14.2%.
As for `ClC(Cl)(Cl)c1ncnc2nc[nH]c12`, the growth inhibition is -15.1% in experiment [1]; -11.8% in experiment [2]; 0.5% in experiment [3]; 9.95% in experiment [4]; -16.9% in experiment [5]; 13.3% in experiment [6].
Consider `COc1cc2cnc3c4cc(OCc5ccccc5)ccc4ccc3c2cc1OC`, for which the growth inhibition in experiment [1] is -10.1%; in experiment [2], 3.2%; in experiment [3] it was -1%; in experiment [4], 25.3%; in experiment [5], 14.2%; in experiment [6], -0.25%.
Regarding `[N-]=[N+]=Nc1c2c(nc3ccccc13)CCCC2`, the growth inhibition is -38.1% in experiment [1]; -10.2% in experiment [2]; -21.4% in experiment [3]; -51.1% in experiment [4]; 0.3% in experiment [5]; -4.4% in experiment [6].
For `O=C(CO[N+](=O)[O-])OC/C=C/c1ccccc1`, the growth inhibition is -4.25% in experiment [1]; 5.35% in experiment [2]; -2% in experiment [3]; -0.65% in experiment [4]; 2.55% in experiment [5]; 8.6% in experiment [6].
As for `O=C1CSC(c2ccc(F)cc2F)N1c1nncs1` (stereo not given), the growth inhibition in experiment [1] is 13.4%; in experiment [2], -3.7%; in experiment [3], 22.8%; in experiment [4], -35.2%; in experiment [5] it was -23.8%; in experiment [6], 24.2%.
In the case of `O=C(Nc1ccccc1)Nc1ccc([N+](=O)[O-])cc1[N+](=O)[O-]`, the growth inhibition in experiment [1] is 25.5%; in experiment [2] it was 5.95%; in experiment [3] it was 26.9%; in experiment [4] it was 19.7%; in experiment [5], 11.9%; in experiment [6] it was 20.6%.
With `CC(=O)[CH-]C(=O)c1ccccc1.CC(=O)[CH-]C(=O)c1ccccc1.CC1(C)OCC(C2OC3OC(C)(C)OC3C2[O-])O1.CC[O-].[Ti+4]` (stereo not given), the growth inhibition in experiment [1] is 41.4%; in experiment [2], 24.1%; in experiment [3], 35.5%; in experiment [4] it was 23%; in experiment [5], 31.2%; in experiment [6], 33.4%.
Regarding `CCCC(=O)CC(=O)C(F)(F)F.CCCC(=O)CC(=O)C(F)(F)F.CCCC(=O)CC(=O)C(F)(F)F.[Er]`, the growth inhibition is 25% in experiment [1]; 10.8% in experiment [2]; 44.2% in experiment [3]; -0.15% in experiment [4]; -5.65% in experiment [5]; 50.1% in experiment [6].
As for `O=CC(O)C(O)C(O)C(O)C(O)C(O)CO` (stereo not given), the growth inhibition in experiment [1] is 16%; in experiment [2] it was 10.7%; in experiment [3], 28.1%; in experiment [4], -1.55%; in experiment [5], 5.9%; in experiment [6], 19.6%.
On to `c1ccc(CCCNc2nnnc3ccccc23)cc1`, for which the growth inhibition in experiment [1] was -9.3%; in experiment [2], -36.1%; in experiment [3], -10.8%; in experiment [4], -19.2%; in experiment [5], -57.2%; in experiment [6], -4.4%.
With `CCN(CC)CCCCCCNc1cc(O)cc2cccnc12`, the growth inhibition in experiment [1] is 18.5%; in experiment [2] it was 30.8%; in experiment [3] it was 44%; in experiment [4] it was 8.45%; in experiment [5], 11.4%; in experiment [6] it was 14.4%.
For the compound `N#CCc1cccc(Cl)c1Cl` (tested in a mixture with another compound), the growth inhibition in experiment [1] is 6.8%; in experiment [2], -15.3%; in experiment [3], 3.55%; in experiment [4], -22.4%; in experiment [5], 14.4%; in experiment [6], -7.55%.
As to `O=C1c2ccccc2C(=O)N1/N=[N+](\[O-])c1ccccc1`, the growth inhibition in experiment [1] is 3.55%; in experiment [2], 0.3%; in experiment [3] it was 17.2%; in experiment [4], 7.3%; in experiment [5] it was 25.3%; in experiment [6], 40.8%.
Turning to `COC1OC(COC(=O)NCCCCC(=O)C(F)(F)F)C(O)C(O)C1O` (stereo not given), the growth inhibition is 3.6% in experiment [1]; 22.6% in experiment [2]; -0.5% in experiment [3]; 29.9% in experiment [4]; 28.2% in experiment [5]; 11.6% in experiment [6].
Turning to `CCOC(=O)c1c(-c2ccccc2)csc1NS(=O)(=O)c1ccc(C)cc1`, the growth inhibition is 81.8% (active) in experiment [1]; 78.2% (active) in experiment [2]; 87% (active) in experiment [3]; 82.3% (active) in experiment [4]; 81.8% (active) in experiment [5]; 90.6% (active) in experiment [6].
In the case of `CC1CCCN(CCC(=O)c2ccc(O)cc2)C1` (stereo not given), the growth inhibition in experiment [1] was 38.2%; in experiment [2], 22.5%; in experiment [3], 26.3%; in experiment [4], 21.2%; in experiment [5] it was 7.35%; in experiment [6], 32.4%.
